Screening results deposited in PubChem by National Center for Advancing Translational Sciences (NCATS).
Shown are actives, neighbours in structure and some others; about 14% of the full set was active somewhere.
MARV entry inh: qHTS for inhibitors of binding or entry into cells for Marburg Virus; Marburg virus pseudotyped entry inhibition, cell reporter; Potency, µM (titrated, usually from 37.8 µM), without a hit: top-dose activity change, negative = inhibition, hits mostly inhibitors; 300,000 compounds, 1.8% hits; AID 540276, 2011; calls by dose curve; tested in HEK293 cells; further: potency means the concentration at half of the fitted maximal effect
Pf growth 48h: Primary qHTS for delayed death inhibitors of the malarial parasite plastid, 48 hour incubation. Potency, µM (titrated, usually from 28.7 µM), for the others: at the top dose activity change, negative = inhibition, hits mostly inhibitors. P. falciparum luciferase growth in erythrocytes, 48 h. AID 504832, 2011. 310,000 compounds, 5.9% hits; further: potency means the concentration at half of the fitted maximal effect
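Compounds are pin-transferred into medium, infected erythrocytes (2% hematocrit, 0.1% parasitemia final) are added, and plates sit one parasite generation at 37 C in 5% CO2. Detection reagent is then added and luminescence measured.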
Pf growth 96h: Primary qHTS for delayed death inhibitors of the malarial parasite plastid, 96 hour incubation; Potency, µM (doses to about 28.7 µM), for inactives: top-dose activity change, negative = inhibition, hits mostly inhibitors; 320,000 compounds, 6.9% hits; P. falciparum luciferase reporter growth, 96 h; AID 504834, 2011; further: potency means the concentration at half of the fitted maximal effect
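Cell-based qHTS: luciferase-tagged P. falciparum in erythrocytes (2% hematocrit, 0.05% parasitemia final) incubated with compounds for 96 hours, 37 C, 5% CO2; luciferase detection reagent then added and luminescence measured.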
LASV entry inh: qHTS for Inhibitors of binding or entry into cells for Lassa Virus. Lassa virus pseudotype entry inhibition, cell reporter. Potency, µM (series often up to 37.9 µM), inactives show top-dose activity change, negative = inhibition, most hits filed as inhibitors. 300,000 compounds, 1.2% hits; calls by dose curve; tested in HEK293 cells; further: potency means the concentration at half of the fitted maximal effect; nearly all actives have a fitted effect of over 50% in size
HCMV antiviral: qHTS Assay for inhibitors of the human cytomegalovirus (HCMV); HFF cells, HCMV-luciferase reporter, 72 h; stronger effect = lower value; activity change, negative = inhibition, % at 57.5 µM; 410,000 compounds, 4.5% hits; in the data active means activity change below about -60%; inconclusive means no clear call, values can overlap the other calls; inactive means above about -39%
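Human foreskin fibroblasts infected with luciferase-reporter HCMV at MOI 1 PFU/cell, compounds at two doses. Luciferase measured 72 h post infection; normalized to buffer-only basal and Salinomycin (10uM) controls.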
HCV inhibitor: qHTS Assay for Inhibitors of Hepatitis C Virus (HCV). Huh7.5.1 HCVcc-Cre infection, luciferase reporter, 44 h. AID 651820, 2012. Potency, µM (titrated, usually from 41.8 µM), without a hit: top-dose activity change, negative = inhibition, usual class: inhibitors. 340,000 compounds, 3.4% hits; further: potency means the concentration at half of the fitted maximal effect
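Reporter virus HCVcc-Cre (~0.5 moi) infects cells exposed to compound; seeding density 1,000 cells/well with 4 h settling beforehand. Luminescence, 15 sec read, taken 44 h post-infection following a 15 min RT substrate incubation.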
An asterisk follows results filed as active; [ ] = another dose, or the depositor's remark. Unless noted, the call rests on the fitted dose curve; in most records, active means well fitted inhibition curve with a large enough effect; inconclusive means small, poorly fitted or top-dose-only effect, or another doubt; inactive means no such curve, though single readings can be large or run the other way. On the % scale 0 is the no-effect control and ±100 the full control effect.

For CCO[C@H](c1cc(OC)cc([N+](=O)[O-])c1OC)[C@H](C)[C@@H](OC)[C@H](C)/C=C/CC(=O)OC the results were MARV entry inh 1.2%[14.2 µM].
Screening COc1ccc2c(c1)O[C@@H](c1ccc3c(c1)OCO3)[C@H](OC(=O)Nc1cc(OC)c(OC)c(OC)c1)C2=O returned MARV entry inh inconclusive, Pf growth 48h 13.1µM*, Pf growth 96h inconclusive, LASV entry inh -12.6% and HCV inhibitor -23.0%[8.37 µM].
Screening CCCc1ccc(Oc2cn[nH]c2-c2ccc(O)c(C)c2O)cc1 returned MARV entry inh inconclusive, Pf growth 48h -25.8%, Pf growth 96h 10.4µM*, LASV entry inh -24.2%, HCMV antiviral -61.3* and HCV inhibitor 12.6µM*.
N#CCc1nc2ccc(S(=O)(=O)N3CCOCC3)cc2s1 was read as MARV entry inh -1.1%, Pf growth 48h 14.7µM*, Pf growth 96h 13.1µM*, LASV entry inh inconclusive, HCMV antiviral -17.4 and HCV inhibitor inconclusive.
`CC(C)N(C(=O)[C@H]1C[C@H](CC(=O)NC(C)(C)C)C(=O)N2CCc3c([nH]c4cc(CCC(=O)N(C)C)ccc34)[C@]12C)C(C)C` gave MARV entry inh 2.1%, HCMV antiviral -10.6 and HCV inhibitor 0.501µM*.
COc1ccc(O)c(C(=O)c2coc(=N)c(C(=O)Nc3ccc(SC(F)F)cc3)c2)c1 was read as MARV entry inh inconclusive, Pf growth 48h inconclusive, Pf growth 96h 2.33µM*, LASV entry inh inconclusive, HCMV antiviral inconclusive and HCV inhibitor inconclusive.
For Cc1ccc(NC2CCCN(C(=O)c3ccoc3)C2)cc1C (stereo not drawn) the results were Pf growth 48h 0.0%, Pf growth 96h 10.4µM*, HCMV antiviral 9.0 and HCV inhibitor 12.0%.
`Cc1cc(NC(=O)CSc2nnnn2C2CCCC2)no1` gave MARV entry inh -0.9%, Pf growth 48h 14.9%, Pf growth 96h 7.38µM*, LASV entry inh 5.7%, HCMV antiviral -30.3 and HCV inhibitor 8.2%.
`C[C@H]1[C@H](c2ccccc2)Oc2cccc(NCCc3ccccc3)c2S(=O)(=O)N1Cc1ccc(F)cc1` gave HCMV antiviral 0.0.
COc1ccc(CCNC(=O)c2ccc3c(c2)CCN3S(=O)(=O)c2ccccc2)cc1OC was read as MARV entry inh -14.5%[46.1 µM], LASV entry inh 1.2%[46.1 µM] and HCMV antiviral inconclusive.
Screening Cc1nn(C)c(C)c1S(=O)(=O)N(CC(=O)NCCCN1CC(C)CC(C)C1)c1ccc(C(C)C)cc1 (stereo not drawn) returned Pf growth 48h inconclusive, Pf growth 96h -6.8%, HCMV antiviral -26.1 and HCV inhibitor 0.1%.
For Cc1nc(-c2ccc(F)cc2)c(CC(=O)N2CCN(S(=O)(=O)c3cccc(F)c3)CC2)s1 the results were MARV entry inh -19.2%, Pf growth 48h inconclusive, Pf growth 96h inconclusive, LASV entry inh -22.2%, HCMV antiviral -7.4 and HCV inhibitor -11.8%.
Screening O=c1ccc(/C=C/c2ccccc2)nn1Cc1ccc(F)cc1 returned MARV entry inh 0.0%[46.1 µM], Pf growth 48h -1.2%, Pf growth 96h 1.2%, LASV entry inh inconclusive, HCMV antiviral 1.7 and HCV inhibitor 6.4%.
Screening CCC1C/C(=C\c2cccnc2)C(=O)/C(=C/c2cccnc2)C1 (stereo not drawn) returned MARV entry inh 5.8µM*, Pf growth 48h 7.38µM*, Pf growth 96h 21.0%, LASV entry inh 4.47µM*, HCMV antiviral -98.3* and HCV inhibitor inconclusive.
CCOC(=O)c1ccc(NS(=O)(=O)c2cc(-c3onc(C)c3C)ccc2C)cc1 was read as LASV entry inh 2.9%[46.1 µM] and HCMV antiviral 32.4.
For Cc1cccc(NC(=O)c2nc[nH]c2C(=O)NCCCCNC(=O)c2[nH]cnc2C(=O)Nc2cccc(C)c2)c1 the results were HCMV antiviral 9.8 and HCV inhibitor 7.2%.
CCc1ccc2oc(-c3cc(NC(=O)c4cc(OC)c(OC)c(OC)c4)ccc3O)nc2c1 was read as LASV entry inh 14.7%[46.1 µM] and HCMV antiviral 49.6.
`Cc1cc2nccc(-c3ccncc3)n2n1` gave MARV entry inh 5.4%[46.1 µM], Pf growth 48h 11.7%, Pf growth 96h 33.8%, LASV entry inh 34.2%[46.1 µM], HCMV antiviral -63.8* and HCV inhibitor -1.3%.
Screening CC(=NNC(=S)N1CCCCC1)c1ccccn1 returned HCMV antiviral -97.9*.
`CC(C)c1ccc(S(=O)(=O)N2CCC(C(=O)NCc3ccco3)CC2)cc1` gave MARV entry inh -10.1%, Pf growth 48h 3.29µM*, Pf growth 96h 2.62µM*, LASV entry inh -27.4%, HCMV antiviral -18.3 and HCV inhibitor -1.0%.
For CCOC(=O)c1ccc(NC(=S)NC(=O)c2cncc(Br)c2)cc1 the results were MARV entry inh 4.8%[46.1 µM], Pf growth 96h 167.2%, LASV entry inh 14.0%, HCMV antiviral -71.9* and HCV inhibitor 0.8%.
Screening CC1=CC(C)(C)N2C(=O)C3(C(C#N)=C(N)OC4=C3C(=O)CC(C)(C)C4)c3c(C)c(C)cc1c32 (stereo not drawn) returned MARV entry inh inconclusive, Pf growth 96h 4.15µM*, LASV entry inh -1.8%, HCMV antiviral 3.1 and HCV inhibitor 1.9%.
`O=C(NC1CCCCC1)N(Cc1ccc(F)cc1)Cc1nc2ccccc2c(=O)[nH]1` gave MARV entry inh -1.8%, Pf growth 48h 10.4µM*, Pf growth 96h 37.9%, LASV entry inh 8.5%, HCMV antiviral -33.8 and HCV inhibitor -6.7%.
`Cc1ccc(Oc2cccc3c2S(=O)(=O)N([C@H](C)c2ccccc2)C[C@@H](COCc2ccccc2)O3)cc1` gave HCMV antiviral -78.4*.
For C#CCOCCOCCOCCNc1nc(N2CCN(C(=O)CCCCCCCCCCNC(=O)Cn3cc(C[C@@H](C)O)nn3)CC2)nc(N2CCN(C(=O)CCCCCCCCCCNC(=O)[C@H](CCCCN)n3cc(CCCC(=O)O)nn3)CC2)n1 the results were Pf growth 48h 5.22µM*, Pf growth 96h inconclusive, HCMV antiviral -5.9 and HCV inhibitor inconclusive.
`Cn1nnnc1SCCCNCc1ccccc1OCc1ccccc1Cl` gave MARV entry inh inconclusive, LASV entry inh -18.6%[46.1 µM] and HCMV antiviral -63.3*.
CC(CCl)OC(C)CCl (stereo not drawn) was read as Pf growth 48h 20.7%, Pf growth 96h 36.8%, HCMV antiviral -73.8* and HCV inhibitor 19.5%.
`Cc1ccc(S(=O)(=O)N2CCOCC2)cc1NC(=O)CSc1nnnn1C1CCCC1` gave Pf growth 48h 6.2%, Pf growth 96h -21.5%, HCMV antiviral -2.9 and HCV inhibitor -15.8%.
